Rows were chosen to be rich in hits. Some 2.5% of all compounds tested hit in one or more screens of this group.
GRK2 aptamer HTS: blocks RNA aptamer binding to human GRK2. bead flow cytometry, FAM-aptamer displacement from GRK2. inhibition of aptamer binding, % at 10 µM. P25098. 330,000 tested, 0.59% active;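 active means inhibition of aptamer binding above 40%, roughly 3 SD of noise, on plates passing a quality check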;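 further: median bead fluorescence of bound FAM aptamer so fluorescent compounds give negative values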
MEKK2wt PB1 HTS: raises or lowers MEK5 binding to wildtype human MEKK2 PB1 domain; bead flow cytometry, Alexa488-MEK5 binding to MEKK2 WT; actives lie on both sides; 290,000 tested, 1.1% active; Q9Y2U5; binding response (% of control), % at 10 µM; in the data active means binding response below about 67% or above about 130%
MEKK2mut PB1 HTS: signal of MEK5 binding to mutant human MEKK2 PB1 domain | bead flow cytometry, Alexa488-MEK5 binding to MEKK2 mutant | percent response, % at 10 µM | 290,000 tested, 0.35% active | AID 1530; in the data active means percent response above about 24%, passing the limit was not always enough
MEKK3 PB1 HTS: MEKK3-MEK5 PB1 interaction, increase or decrease; Q99759; bead-based flow cytometry, Alexa488-MEK5 binding to MEKK3; actives lie on both sides; 0 = blocked by unlabeled MEK5, 100 = vehicle; binding response (% of control), % at 10 µM; 290,000 tested, 1.4% active;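 active means binding response more than 3 SD above or below the average of its plate-row segment, actives on both sides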;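 further: Alexa488 bead fluorescence after subtracting the streptavidin-only scavenger bead signal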
Target sequence (Q99759 whole entry, looked up): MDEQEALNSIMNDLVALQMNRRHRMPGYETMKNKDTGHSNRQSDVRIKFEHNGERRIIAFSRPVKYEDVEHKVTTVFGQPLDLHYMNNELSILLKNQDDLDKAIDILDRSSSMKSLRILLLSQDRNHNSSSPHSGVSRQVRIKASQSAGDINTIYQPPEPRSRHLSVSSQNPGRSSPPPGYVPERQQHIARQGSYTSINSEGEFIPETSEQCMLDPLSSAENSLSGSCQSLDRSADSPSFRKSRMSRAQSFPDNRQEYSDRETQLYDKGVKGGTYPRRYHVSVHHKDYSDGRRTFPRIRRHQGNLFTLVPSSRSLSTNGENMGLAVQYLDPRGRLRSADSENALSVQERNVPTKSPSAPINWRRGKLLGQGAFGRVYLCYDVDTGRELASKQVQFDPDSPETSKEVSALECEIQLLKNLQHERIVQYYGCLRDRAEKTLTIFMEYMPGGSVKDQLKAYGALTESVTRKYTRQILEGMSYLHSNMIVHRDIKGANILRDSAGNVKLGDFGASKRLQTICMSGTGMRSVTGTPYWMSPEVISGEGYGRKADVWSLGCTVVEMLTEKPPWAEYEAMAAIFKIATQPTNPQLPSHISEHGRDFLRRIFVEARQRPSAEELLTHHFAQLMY
MEKK2wt confirm: raises or lowers MEK5 binding to wildtype human MEKK2, retest; shares compounds with MEKK3 PB1 HTS; bead flow cytometry, Alexa488-MEK5 binding to MEKK2 WT; actives lie on both sides; binding response (% of control), % at 10 µM; 5,900 tested, 2.4% active; AID 1892; in the data active means binding response below about 16% or above about 210%; inactive means in between
MEKK2mut confirm: signal of MEK5 binding to mutant human MEKK2, retest. shares compounds with MEKK3 PB1 HTS. percent response, % at 10 µM. bead flow cytometry, Alexa488-MEK5 binding to MEKK2 mutant. AID 1893. 5,900 tested, 2% active; in the data active means percent response mostly above about 71%, no sharp cut-off; inactive means mostly below about 38%;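 further: higher means compound restores mutant binding toward wildtype level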
MEKK3 confirm: confirmation of inhibitors of MEK5 binding to human MEKK3; shares compounds with MEKK3 PB1 HTS; bead flow cytometry, Alexa488-MEK5 binding to MEKK3; active compounds read low; binding response (% of control), % at 10 µM; 5,900 tested, 1.8% active; AID 1894;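 active means binding response below 72% of control, or above a set upper limit, though filed actives all read lower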;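 further: 100% = DMSO only wells and 0% = binding blocked by excess unlabeled MEK5; lower values mean stronger disruption of MEK5 binding to MEKK3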
Numbers without * were called inactive; [ ] = dose if it differs, or a comment.

CCOC(=O)c1cc(-c2ccccc2)sc1NC(=O)C(C)Sc1nnc(N)s1 (stereo not drawn) was read as GRK2 aptamer HTS 0, MEKK2wt PB1 HTS 122, MEKK2mut PB1 HTS 2 and MEKK3 PB1 HTS 108.
`CS(=O)(=O)c1ccc(CNC(=O)C2(C(F)(F)F)C/C(=C\Cc3ccccc3)CCCO2)cc1` (stereo not drawn) gave GRK2 aptamer HTS 2, MEKK2wt PB1 HTS 85, MEKK2mut PB1 HTS -7, MEKK3 PB1 HTS 81*[inhibitor], MEKK2wt confirm 102, MEKK2mut confirm 5 and MEKK3 confirm 104.
`O=C(CCN1C(=O)/C(=C/c2ccccc2F)SC1=S)NCCc1ccc(O)cc1` gave GRK2 aptamer HTS 4, MEKK2wt PB1 HTS 108, MEKK2mut PB1 HTS 2 and MEKK3 PB1 HTS 106.
`Cc1ccc(C(=O)NCC(=O)NCCc2ccc(S(N)(=O)=O)cc2)s1` gave GRK2 aptamer HTS 3, MEKK2wt PB1 HTS 38*[inhibitor], MEKK2mut PB1 HTS -31, MEKK3 PB1 HTS 34*[inhibitor], MEKK2wt confirm 100, MEKK2mut confirm 5 and MEKK3 confirm 101.
For O=C(CCCc1ccccc1)Nc1ccccc1[N+](=O)[O-] the results were GRK2 aptamer HTS 0, MEKK2wt PB1 HTS 107, MEKK2mut PB1 HTS 2 and MEKK3 PB1 HTS 107.
For C=Cc1c(C)c2cc3[nH]c(cc4nc(cc5nc(cc1[nH]2)C(C)=C5CCC(=O)O)C(CCC(=O)O)=C4C)c(C)c3C=C the results were GRK2 aptamer HTS 6, MEKK2wt PB1 HTS 60*[inhibitor], MEKK2mut PB1 HTS -8, MEKK3 PB1 HTS 88, MEKK2wt confirm 69, MEKK2mut confirm -13 and MEKK3 confirm 98.
Screening COc1ccc(C(CCNCc2ccc(N(C)C)cc2)C(C)C)cc1 (stereo not drawn) returned GRK2 aptamer HTS 0, MEKK2wt PB1 HTS 124, MEKK2mut PB1 HTS 19 and MEKK3 PB1 HTS 103.
For Cc1nnc(N/N=C/c2cc(C)n(-c3ccc(F)cc3)c2C)n1N the results were GRK2 aptamer HTS 0, MEKK2wt PB1 HTS 99, MEKK2mut PB1 HTS 0 and MEKK3 PB1 HTS 98.
COCCN=c1scc(-c2cc(OC)c(OC)c(OC)c2)n1/N=C/c1c(C)[nH]c2ccccc12 was read as GRK2 aptamer HTS 7, MEKK2mut PB1 HTS 77*, MEKK3 PB1 HTS 84, MEKK2wt confirm 94, MEKK2mut confirm -6 and MEKK3 confirm 88.
COc1ccc(CN(C)C(=O)c2cccc(S(=O)(=O)N3CCN(c4ccccc4)CC3)c2)c(OC)c1OC was read as GRK2 aptamer HTS 0.
Screening CNC(=O)N(O)C1N(NC(=O)Nc2cccc3ccccc23)C(=S)SC1(C)C (stereo not drawn) returned GRK2 aptamer HTS 0, MEKK2wt PB1 HTS 105, MEKK2mut PB1 HTS 1, MEKK3 PB1 HTS 132*, MEKK2wt confirm 101, MEKK2mut confirm 3 and MEKK3 confirm 100.
CCc1ccc(C2=Nn3c(nnc3-c3cccs3)SC2)cc1 was read as GRK2 aptamer HTS 1, MEKK2wt PB1 HTS 119, MEKK2mut PB1 HTS 5, MEKK3 PB1 HTS 126*, MEKK2wt confirm 95, MEKK2mut confirm -2 and MEKK3 confirm 100.
Cc1ccc(NC(=O)C(OC(=O)c2ccccc2Cl)c2ccccc2)cc1Cl (stereo not drawn) was read as GRK2 aptamer HTS 0, MEKK2wt PB1 HTS 98, MEKK2mut PB1 HTS -4 and MEKK3 PB1 HTS 88.
For CCOc1ccc(CC(=NCCc2ccccc2)C2=C(O)CC(C)(C)CC2=O)cc1OCC the results were GRK2 aptamer HTS 3, MEKK2wt PB1 HTS 112, MEKK2mut PB1 HTS 1, MEKK3 PB1 HTS 146*, MEKK2wt confirm 77, MEKK2mut confirm -13 and MEKK3 confirm 79.
Screening COc1ccc(CC(=O)OCC(=O)NCc2ccccc2Cl)cc1 returned GRK2 aptamer HTS 0, MEKK2wt PB1 HTS 136, MEKK2mut PB1 HTS 5, MEKK3 PB1 HTS 151*, MEKK2wt confirm 107, MEKK2mut confirm 4 and MEKK3 confirm 105.
Screening O=C(O)COc1ccccc1/C=N/NC(=O)CSc1nnc(SCc2ccc(Cl)cc2)s1 returned GRK2 aptamer HTS 2, MEKK2wt PB1 HTS 114, MEKK2mut PB1 HTS 29, MEKK3 PB1 HTS 130*, MEKK2wt confirm 105, MEKK2mut confirm 3 and MEKK3 confirm 111.
For CCc1ccc(NC(=O)C(C)n2nc(C)c([N+](=O)[O-])c2C)cc1 (stereo not drawn) the results were GRK2 aptamer HTS 0, MEKK2wt PB1 HTS 75, MEKK2mut PB1 HTS -2, MEKK3 PB1 HTS 68*[inhibitor], MEKK2wt confirm 92, MEKK2mut confirm -7 and MEKK3 confirm 91.
For O=C(Nc1sc2c(c1C(=O)NCCCO)CCCC2)c1ccccc1 the results were GRK2 aptamer HTS 0, MEKK2wt PB1 HTS 103, MEKK2mut PB1 HTS -1 and MEKK3 PB1 HTS 98.
`COc1ccc(CNS(=O)(=O)c2ccc3c(c2)C(C)(C)C(=O)N3C)cc1` gave GRK2 aptamer HTS 2, MEKK2wt PB1 HTS 102, MEKK2mut PB1 HTS -4 and MEKK3 PB1 HTS 99.
Screening CN(C(=O)c1ccccc1OCc1ccc(Cl)cc1)c1ccccc1 returned GRK2 aptamer HTS 16, MEKK2wt PB1 HTS 103, MEKK2mut PB1 HTS 9 and MEKK3 PB1 HTS 105.
`Cc1ccc(C(=O)COC(=O)c2ccncc2)cc1[N+](=O)[O-]` gave GRK2 aptamer HTS 0, MEKK2wt PB1 HTS 81, MEKK2mut PB1 HTS -2, MEKK3 PB1 HTS 52*[inhibitor], MEKK2wt confirm 97, MEKK2mut confirm -5 and MEKK3 confirm 102.
Screening C=COCCn1c(-c2nonc2N)nc2ccccc21 returned GRK2 aptamer HTS 3, MEKK2wt PB1 HTS 119, MEKK2mut PB1 HTS 9, MEKK3 PB1 HTS 122*, MEKK2wt confirm 98, MEKK2mut confirm 7 and MEKK3 confirm 102.
`COc1ccc(Cn2c(-c3ccco3)nc3c(c(=O)c4ccccc4n3C)c2=O)cc1` gave GRK2 aptamer HTS 2, MEKK2wt PB1 HTS 108, MEKK2mut PB1 HTS 28, MEKK3 PB1 HTS 136*, MEKK2wt confirm 101, MEKK2mut confirm 6 and MEKK3 confirm 106.
CC1CN(c2nc3ccccc3nc2C(C#N)C(=O)NC2CCCCC2)CC(C)O1 (stereo not drawn) was read as GRK2 aptamer HTS 5, MEKK2wt PB1 HTS 22*, MEKK2mut PB1 HTS -49, MEKK3 PB1 HTS 15*[inhibitor], MEKK2wt confirm 106, MEKK2mut confirm 10 and MEKK3 confirm 103.
CCCCCc1cc(=O)oc2c(C(CCN(CC)CC)c3cc(OC)c(OC)c(OC)c3)c(OC)cc(OC)c12 (stereo not drawn) was read as GRK2 aptamer HTS 0, MEKK2wt PB1 HTS 218*, MEKK2mut PB1 HTS 34*, MEKK3 PB1 HTS 116, MEKK2wt confirm 136, MEKK2mut confirm 15 and MEKK3 confirm 84.

High-throughput results (PubChem)
